The source made the active and inactive calls.

This is an account of results in PubChem BioAssay.

A short description of test [1]: small molecules captured by biotinylated probe aFSTL3 – biochemical, small-molecule microarray, fluorescence 635/667, stem cell growth factor project, primary screen (AID 1064).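 Further: measures binding of the biotinylated anti-FSTL3 antibody to printed compounds.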 The settings on record: higher = more signal.
The nature of test [2]: binders from COS7 lysate, DM2A8 probe, primary screen, torsin A project, cell lysate, small-molecule microarray, fluorescence 635/667 (AID 1065). As to conditions: higher = more signal, COS7 lysate expressing mutant human TOR1A.
A short description of test [3]: small molecules captured by biotinylated probe aFGF2 – biochemical, small-molecule microarray, fluorescence 635/667, stem cell growth factor project, primary screen (AID 1067).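 Further: measures binding of biotinylated aFGF2 protein to printed compounds on slides; z-score merges feature fluorescence and signal-to-noise across triplicate slides.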 The settings on record: higher = more signal.
Test [4] can be described thus: small molecules captured by biotinylated probe aFGF10 – biochemical, small-molecule microarray, fluorescence 635/667, stem cell growth factor project, primary screen (AID 1071).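 Further: score merges 667 nm spot intensity and signal to noise from triplicate slides.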 As to conditions: higher = more signal.
Test [5] deals with Neurogenic locus notch homolog protein 2 (Homo sapiens) (UniProt Q04721). Briefly: small molecules binding Notch2 protein – biochemical, small-molecule microarray, 635 nm fluorescence, stem cell growth factors, primary screen (AID 1073). As to conditions: higher = more signal.
Neurogenic locus notch homolog protein 2 (Homo sapiens), sequence (Q04721 whole entry, looked up, canonical isoform): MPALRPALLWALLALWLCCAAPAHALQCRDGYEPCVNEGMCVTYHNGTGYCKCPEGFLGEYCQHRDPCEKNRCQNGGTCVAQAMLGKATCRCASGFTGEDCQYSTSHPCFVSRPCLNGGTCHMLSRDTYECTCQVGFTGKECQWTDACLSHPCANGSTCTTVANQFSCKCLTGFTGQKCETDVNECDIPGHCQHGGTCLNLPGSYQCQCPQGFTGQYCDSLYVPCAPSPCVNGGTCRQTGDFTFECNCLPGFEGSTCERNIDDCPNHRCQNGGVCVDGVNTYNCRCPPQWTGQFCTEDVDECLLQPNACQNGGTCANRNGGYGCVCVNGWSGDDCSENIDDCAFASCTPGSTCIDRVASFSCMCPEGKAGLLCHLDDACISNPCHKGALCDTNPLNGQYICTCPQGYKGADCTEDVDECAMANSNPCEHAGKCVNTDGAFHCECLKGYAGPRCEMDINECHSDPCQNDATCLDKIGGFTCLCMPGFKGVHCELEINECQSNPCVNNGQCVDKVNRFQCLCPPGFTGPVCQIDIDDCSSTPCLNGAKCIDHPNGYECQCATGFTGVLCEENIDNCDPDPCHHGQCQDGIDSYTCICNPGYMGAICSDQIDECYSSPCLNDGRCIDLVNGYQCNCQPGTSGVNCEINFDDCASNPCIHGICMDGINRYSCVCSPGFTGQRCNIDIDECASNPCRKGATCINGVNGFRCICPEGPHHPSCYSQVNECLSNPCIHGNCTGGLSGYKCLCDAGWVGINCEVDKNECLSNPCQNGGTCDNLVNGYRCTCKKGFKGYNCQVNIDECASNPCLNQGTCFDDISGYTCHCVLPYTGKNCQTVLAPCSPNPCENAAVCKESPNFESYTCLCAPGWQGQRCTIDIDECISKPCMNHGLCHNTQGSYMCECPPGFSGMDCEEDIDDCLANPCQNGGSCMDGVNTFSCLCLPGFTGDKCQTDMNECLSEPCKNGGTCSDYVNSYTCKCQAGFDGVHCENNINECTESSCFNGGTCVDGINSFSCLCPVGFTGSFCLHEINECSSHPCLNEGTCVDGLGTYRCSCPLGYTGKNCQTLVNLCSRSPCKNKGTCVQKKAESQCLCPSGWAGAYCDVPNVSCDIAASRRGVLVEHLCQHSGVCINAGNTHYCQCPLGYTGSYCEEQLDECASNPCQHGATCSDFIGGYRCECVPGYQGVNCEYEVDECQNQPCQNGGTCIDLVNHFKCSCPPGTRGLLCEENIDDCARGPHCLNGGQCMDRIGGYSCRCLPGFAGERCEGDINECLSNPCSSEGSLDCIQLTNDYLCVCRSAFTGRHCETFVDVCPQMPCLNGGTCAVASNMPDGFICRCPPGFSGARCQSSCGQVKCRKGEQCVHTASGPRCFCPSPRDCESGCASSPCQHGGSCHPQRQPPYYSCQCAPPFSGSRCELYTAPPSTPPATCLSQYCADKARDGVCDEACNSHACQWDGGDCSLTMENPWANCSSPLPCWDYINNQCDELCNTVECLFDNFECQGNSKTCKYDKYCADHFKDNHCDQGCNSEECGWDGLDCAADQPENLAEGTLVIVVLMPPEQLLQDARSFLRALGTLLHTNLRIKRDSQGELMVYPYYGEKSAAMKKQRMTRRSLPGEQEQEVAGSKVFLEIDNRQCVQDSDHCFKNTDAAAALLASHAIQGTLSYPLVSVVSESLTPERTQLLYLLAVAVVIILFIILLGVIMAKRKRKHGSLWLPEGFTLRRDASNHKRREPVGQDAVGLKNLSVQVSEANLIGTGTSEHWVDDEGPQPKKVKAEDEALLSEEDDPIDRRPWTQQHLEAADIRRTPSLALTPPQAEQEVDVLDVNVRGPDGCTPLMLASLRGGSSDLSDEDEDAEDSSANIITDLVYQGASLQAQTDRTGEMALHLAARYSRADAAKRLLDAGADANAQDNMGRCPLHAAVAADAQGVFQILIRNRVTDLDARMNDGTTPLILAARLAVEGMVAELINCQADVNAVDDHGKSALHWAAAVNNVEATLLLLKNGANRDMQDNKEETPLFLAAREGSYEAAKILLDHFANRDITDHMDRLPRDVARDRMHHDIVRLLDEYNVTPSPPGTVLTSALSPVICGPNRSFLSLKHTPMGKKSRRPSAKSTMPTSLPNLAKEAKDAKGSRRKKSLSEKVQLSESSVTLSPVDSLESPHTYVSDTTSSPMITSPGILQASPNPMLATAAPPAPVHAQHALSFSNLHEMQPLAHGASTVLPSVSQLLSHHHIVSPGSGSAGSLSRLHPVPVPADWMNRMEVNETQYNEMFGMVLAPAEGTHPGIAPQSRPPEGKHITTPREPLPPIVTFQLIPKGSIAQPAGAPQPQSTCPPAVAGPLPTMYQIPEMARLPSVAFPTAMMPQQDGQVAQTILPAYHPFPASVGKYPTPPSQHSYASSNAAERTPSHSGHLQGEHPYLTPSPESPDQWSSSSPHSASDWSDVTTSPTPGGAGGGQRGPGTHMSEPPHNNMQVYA
Test [6] has as its target Pro-neuregulin-1, membrane-bound isoform (Homo sapiens) (UniProt Q02297). The test can be described thus: small molecules binding neuregulin-1 protein – biochemical, small-molecule microarray, fluorescence 635/667, psychiatric disease protein project, primary screen (AID 1075).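 Further: score combines 667 nm spot fluorescence with signal to noise.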 As to conditions: NRG1 binding, 635 nm fluorescence, higher = more signal.
Test [7] relates to Neuregulin-1 EGF-like domain. The test can be described thus: small molecules binding NRG1 EGF domain – biochemical, small-molecule microarray, 635 nm fluorescence, primary screen (AID 1081).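 Further: binding of the protein to compounds printed on small-molecule microarray slides.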 The settings on record: higher = more signal.
Test [8] can be described thus: FRG1 expression reporter modulators in myotubes – cell-based, C2C12 myotubes, firefly/Renilla luciferase, luminescence, FRG1 inhibition for FSHD, primary screen (AID 1084). As to conditions: FRG1 promoter luciferase, higher = more signal, called active from +8 up or from −8 down.
Test [9] is described as follows: small molecules captured by biotinylated probe aFST – biochemical, small-molecule microarray, fluorescence 635/667, stem cell growth factor project, primary screen (AID 1086).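 Further: score merges 667 nm fluorescence with signal-to-noise of each printed compound spot.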 As to conditions: higher = more signal.
Test [10] is described as follows: binders of probe aHhip on microarray, primary screen, stem cell growth factor project, biochemical, small-molecule microarray, fluorescence 635/667 (AID 1087).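 Further: score merges spot fluorescence at 667nm with spot signal to noise ratio.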 The settings on record: higher = more signal.
The test system of test [11] is PRMT1 (protein arginine N-methyltransferase 1). The test can be described thus: small molecules binding arginine methyltransferase PRMT1 – biochemical, small-molecule microarray, 635 nm fluorescence, primary screen (AID 1088).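 Further: binding of Prmt1 protein to compounds spotted on small-molecule microarray slides.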 As to conditions: higher = more signal.
The nature of test [12]: growth effects on S. cerevisiae YJM789 – YJM789 clinical isolate, OD600, 24 h, basal, primary screen (AID 1089).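 Further: growth of clinical yeast isolate S. cerevisiae YJM 789 seeded 1000 cells per well; test concentration not given here.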 The settings on record: higher = more signal, called active from +8 up or from −8 down.
Test [13] in a line: S. pombe growth modifiers, basal conditions – strain 972, OD600, 24 h, no modulator, primary screen (AID 1090).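 Further: basal condition with compound alone and no growth modifier present; test concentration not given here.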 As to conditions: S. pombe 972 growth, higher = more signal, called active from +8 up or from −8 down.
Test [14] in a line: budding yeast growth modifiers under rapamycin – strain BY4716, OD600, 96 h, primary screen (AID 1091). Further: test concentration not given here. As to conditions: S. cerevisiae BY4716 + rapamycin, higher = more signal, called active from +8 up or from −8 down.
For test [15], the target named is Torsin-1A-interacting protein 2 (Homo sapiens) (UniProt Q8NFQ8). Briefly: small molecules binding lysate-expressed LULL1 – cell lysate, human LULL1 lysate, 635/667 nm fluorescence, primary screen (AID 1092).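 Further: probe is lysate of COS7 cells overexpressing human LULL1; score merges per-feature 667 nm fluorescence with signal-to-noise.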 The settings on record: small-molecule microarray, hLULL1 lysate binding, 635 nm fluorescence; higher = more signal.
A short description of test [16]: optical density change of DRC41 E. coli – strain DRC41, OD650, 24 h, E. coli filamentation project, primary screen (AID 1093).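 Further: MC1000 strain lacking acrAB efflux and sulA so SOS filamentation is blocked; test concentration not given here.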 The settings on record: E. coli DRC41 growth, higher = more signal, called active from +8 up or from −8 down.
A short description of test [17]: probe aLefty2 binding to arrayed compounds – biochemical, biotinylated probe, 635/667 nm fluorescence, primary screen (AID 1094).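 Further: score merges spot fluorescence near 667 nm with spot signal-to-noise ratio.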 As to conditions: small-molecule microarray, higher = more signal.
The subject of test [18] is Noggin (protein binding on small-molecule microarray). The test can be described thus: small molecules binding Noggin protein – biochemical, 635/667 nm fluorescence, primary screen (AID 1095).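 Further: score merges 667 nm feature fluorescence with signal to noise over triplicate slides.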 The settings on record: 635 nm fluorescence, higher = more signal.
The target in test [19] is Neurogenic locus notch homolog protein 3 (Homo sapiens) (UniProt Q9UM47). The test can be described thus: small molecules binding NOTCH3 protein – biochemical, 635/667 nm fluorescence, primary screen (AID 1096). The settings on record: small-molecule microarray, 635 nm fluorescence, higher = more signal.
Neurogenic locus notch homolog protein 3 (Homo sapiens), sequence (Q9UM47 whole entry, looked up): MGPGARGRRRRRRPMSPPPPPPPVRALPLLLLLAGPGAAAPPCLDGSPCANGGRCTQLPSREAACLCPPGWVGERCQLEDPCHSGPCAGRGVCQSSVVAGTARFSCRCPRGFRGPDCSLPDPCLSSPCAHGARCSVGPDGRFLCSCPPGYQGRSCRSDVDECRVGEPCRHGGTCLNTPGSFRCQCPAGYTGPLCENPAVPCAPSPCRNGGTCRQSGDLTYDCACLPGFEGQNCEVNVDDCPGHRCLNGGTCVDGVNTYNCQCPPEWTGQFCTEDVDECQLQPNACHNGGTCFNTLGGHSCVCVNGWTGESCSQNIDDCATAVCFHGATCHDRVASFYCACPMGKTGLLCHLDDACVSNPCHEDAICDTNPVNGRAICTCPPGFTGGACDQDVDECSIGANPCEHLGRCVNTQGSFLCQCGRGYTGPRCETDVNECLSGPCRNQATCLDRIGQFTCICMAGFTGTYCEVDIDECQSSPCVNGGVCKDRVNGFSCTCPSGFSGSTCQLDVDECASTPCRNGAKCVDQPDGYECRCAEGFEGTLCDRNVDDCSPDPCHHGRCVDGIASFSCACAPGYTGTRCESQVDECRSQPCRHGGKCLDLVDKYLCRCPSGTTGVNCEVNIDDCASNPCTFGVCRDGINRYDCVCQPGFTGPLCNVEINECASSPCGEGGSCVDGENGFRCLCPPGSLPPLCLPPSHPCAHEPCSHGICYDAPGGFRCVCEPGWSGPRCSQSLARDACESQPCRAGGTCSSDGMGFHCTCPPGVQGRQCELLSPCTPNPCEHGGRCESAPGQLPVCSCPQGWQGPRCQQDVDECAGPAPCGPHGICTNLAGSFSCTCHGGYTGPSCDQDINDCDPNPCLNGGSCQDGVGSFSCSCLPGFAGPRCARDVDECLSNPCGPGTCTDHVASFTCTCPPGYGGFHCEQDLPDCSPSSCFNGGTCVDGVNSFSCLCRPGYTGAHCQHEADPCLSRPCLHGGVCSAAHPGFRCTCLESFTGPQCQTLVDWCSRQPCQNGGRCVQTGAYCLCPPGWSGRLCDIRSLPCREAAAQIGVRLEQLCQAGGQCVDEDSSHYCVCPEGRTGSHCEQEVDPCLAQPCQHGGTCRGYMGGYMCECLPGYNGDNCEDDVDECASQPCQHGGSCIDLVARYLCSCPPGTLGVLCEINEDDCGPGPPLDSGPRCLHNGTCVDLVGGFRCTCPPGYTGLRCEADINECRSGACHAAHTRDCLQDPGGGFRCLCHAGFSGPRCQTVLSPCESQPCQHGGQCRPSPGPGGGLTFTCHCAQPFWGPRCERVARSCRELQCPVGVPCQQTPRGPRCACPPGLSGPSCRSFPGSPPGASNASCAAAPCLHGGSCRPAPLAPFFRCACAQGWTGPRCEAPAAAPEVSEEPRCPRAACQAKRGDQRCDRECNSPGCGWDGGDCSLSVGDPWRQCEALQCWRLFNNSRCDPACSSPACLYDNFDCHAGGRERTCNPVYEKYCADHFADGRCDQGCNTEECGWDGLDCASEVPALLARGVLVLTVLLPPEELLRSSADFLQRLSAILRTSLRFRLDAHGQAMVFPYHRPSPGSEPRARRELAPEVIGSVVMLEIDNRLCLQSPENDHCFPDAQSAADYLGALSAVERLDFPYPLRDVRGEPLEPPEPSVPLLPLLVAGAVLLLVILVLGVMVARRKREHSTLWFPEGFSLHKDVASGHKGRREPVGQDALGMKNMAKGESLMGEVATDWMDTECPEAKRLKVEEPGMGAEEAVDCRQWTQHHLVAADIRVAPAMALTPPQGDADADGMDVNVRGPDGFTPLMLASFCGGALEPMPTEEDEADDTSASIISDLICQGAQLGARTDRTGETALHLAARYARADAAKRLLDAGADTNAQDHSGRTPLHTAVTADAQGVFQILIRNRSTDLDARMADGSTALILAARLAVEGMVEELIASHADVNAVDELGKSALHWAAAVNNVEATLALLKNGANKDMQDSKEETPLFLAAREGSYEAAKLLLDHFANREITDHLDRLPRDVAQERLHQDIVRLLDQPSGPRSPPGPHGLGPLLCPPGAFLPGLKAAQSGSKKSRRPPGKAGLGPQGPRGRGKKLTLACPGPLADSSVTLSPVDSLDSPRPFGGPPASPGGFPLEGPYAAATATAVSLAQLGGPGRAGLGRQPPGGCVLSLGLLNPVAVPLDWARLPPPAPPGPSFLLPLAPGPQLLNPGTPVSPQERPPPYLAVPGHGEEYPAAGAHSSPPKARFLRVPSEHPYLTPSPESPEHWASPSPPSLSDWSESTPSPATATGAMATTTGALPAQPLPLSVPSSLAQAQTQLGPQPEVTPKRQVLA
Test [20] can be described thus: probe aEGFR binding to arrayed compounds – biochemical, biotinylated probe, 635/667 nm fluorescence, primary screen (AID 1097).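 Further: probe is a biotinylated anti-EGFR antibody binding compounds printed on slides; score combines fluorescence near 667 nm and signal to noise of each spot.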 As to conditions: small-molecule microarray, higher = more signal.

`O=C1C2C=CC(C(O)C3CCCCC3)N(Nc3ccccc3F)C2C(=O)N1c1ccccc1` (stereo not given): the composite z-score in test [1] was found to be 0.967; in test [2], 0.619; in test [3], 0.257; in test [4], 0.682; in test [5], 1.66; in test [6], 1.93. Also, the composite z-score in test [7] was 1.31; in [9], 1.55; in [10], -0.0617; in [11], 1.55; in test [15], 3.24; in [17], 0.79. Also, the composite z-score in test [18] came out at 0.0994; in [19] it was 1.02; in [20], 0.239. The z-score in [8] is -0.227 (inactive); in test [12] it was 0.968 (inactive); in [13], -0.645 (inactive); in [14], 0.515 (inactive); in [16], 0.256 (inactive).
In the case of `COCCOC(=O)N1C(=O)[C@@]2(c3cc(C#CCNC(N)=O)ccc31)[C@H](c1ccc(O)cc1)N1[C@H](c3ccccc3)[C@H](c3ccccc3)OC(=O)[C@H]1[C@@H]2C(=O)N1CCc2cc(OC)c(OC)cc2C1`, the composite z-score in test [1] was found to be 0.141; in test [2], 0.0344; in test [3], 0.0525; in test [4] it was 0.67; in test [5], 1.07; in [6], 1.06. The composite z-score in test [7] was 0.786; in test [9], 0.39; in [10], -0.0427; in [11] it was 1.29; in test [15], 1.47; in test [17], -0.0475. In addition, the composite z-score in [18] is 0.978; in [19], 0.636; in test [20], -0.0967. Besides, the z-score is 0.411 (inactive) in [8]; 1.05 (inactive) in [12]; 0.123 (inactive) in test [13]; 1.84 (inactive) in test [14]; -0.732 (inactive) in [16].
Regarding `Cc1ccc(N2C(=O)c3ccccc3[C@@H](C(=O)NCCN3CCOCC3)[C@@H]2c2ccc(CO)cc2)nc1`, the composite z-score in test [1] is 1.02; in test [2] it was -1.48; in test [3] it was -0.116; in test [4], -0.319; in [5], -1.34; in [6] it was 0.209. In addition, the composite z-score is -0.297 in [7]; -0.58 in [9]; -0.249 in [10]; 0.722 in test [11]; 0.58 in test [15]; -0.0798 in test [17]. The composite z-score in [18] is 0.0453; in [19], 0.248; in [20], -0.197. Further, the z-score was 0.169 (inactive) in test [8]; 0.333 (inactive) in test [12]; -0.33 (inactive) in [13]; -1.59 (inactive) in [14]; 0.346 (inactive) in [16].
Take `C=CC[C@]1(C(=O)NCCN2CCOCC2)N=C(c2ccc(OCCCO)cc2)O[C@H]1c1ccccc1`: the composite z-score is -0.038 in [1]; 0.422 in test [2]; -0.0691 in [3]; 0.571 in [4]; 0.862 in test [5]; 0.0304 in test [6]. Also, the composite z-score in test [7] is 1.25; in test [9], 1.18; in [10] it was -0.479; in test [11] it was 1.17; in test [15], 2.65; in test [17], 0.0365. The values for the composite z-score in [18], in test [19] and in test [20] were 0.816, -0.398 and 0.174, respectively. The z-score in test [8] is 1.37 (inactive); in test [12], -1.24 (inactive); in test [13], -0.577 (inactive); in test [14], -1.15 (inactive); in test [16], 0.0059 (inactive).
For the compound `C[N+](C)(C)CCCC[C@@H]1NC(=O)[C@H]2C[C@@H](C(=O)O)[C@@H](c3ccc(O)cc3)N2C1=O`, the composite z-score in [1] was 0.348; in test [2], 0.211; in test [3], -0.133; in test [4] it was -0.0114; in test [5] it was 0.288; in test [6] it was 0.45. In addition, the composite z-score is 1.3 in test [7]; -0.166 in test [9]; -0.199 in [10]; 0.777 in test [11]; 2.61 in test [15]; -0.0481 in test [17]. Further, the composite z-score in test [18] is 0.447; in test [19], 0.5; in test [20], -0.158. Besides, the z-score is 4.06 (inactive) in test [8]; -1.56 (inactive) in test [12]; -1.28 (inactive) in test [13]; -0.5 (inactive) in test [14]; 1.26 (inactive) in test [16].
On to `COc1ccc(CCNC(=O)[C@@]2(C)c3ccccc3C(=O)N(Cc3ccc(OC(F)(F)F)cc3)[C@H]2c2ccc(CO)cc2)cc1`, for which the composite z-score in [1] was -1.45; in test [2] it was 0.197; in test [3], -0.0211; in [4] it was 0.0093; in test [5], 0.484; in [6], 0.41. The composite z-score in test [7] was 1.12; in test [9] it was 0.122; in test [10], -0.679; in test [11], 1.55; in test [15], 2.25; in test [17], -0.403. The figures for the composite z-score in test [18], in test [19] and in [20] were 1.11, 0.743 and 0.686, respectively. For the same compound, the z-score in test [8] was -4.33 (inactive); in test [12] it was -0.219 (inactive); in test [13] it was -0.553 (inactive); in test [14] it was 0.997 (inactive); in test [16] it was -0.663 (inactive).
